Source: PubChem BioAssay AID1845224 (National Center for Advancing Translational Sciences (NCATS), 2023)
Results filed as inconclusive are left out. Unmarked numbers belong to inactive results. Calls follow the shape of the dose curve; as a rule, active = well fitted curve in the direction sought with a large enough effect; inconclusive = small, poorly fitted or top-dose-only effect, or another doubt; inactive = no such curve, though single readings can be large or run the other way.

test system: NanoLuc luciferase (engineered Oplophorus gracilirostris luciferase); test: Confirmatory Nanoluciferase (NLuc) qHTS assay for identification of artifact compounds.; also: % of control where 0% means no effect; settings: secreted NLuc in S16 cell medium, luminescence, 5 min; series mostly up to 39 µM; activity change, negative = inhibition: at the top concentration
Description: PI: Alexander Tropsha Ph.D. UNC Eshelman School of Pharmacy University of North Carolina, Chapel Hill, North Carolina Hits from high-throughput screening (HTS) of chemical libraries are often false positives due to their interference with the assay detection technology. In response to this problem, we generated the largest publicly available library of chemical liabilities and developed a free webtool to predict HTS artifacts, both of which are described herein. More specifically, we generated, curated, and integrated HTS datasets for thiol reactivity, redox activity, and luciferase (firefly and nano) activity. Using these curated datasets, we developed and validated several Quantitative Structure-Interference Relationship (QSIR) models to predict nuisance behavior. […] These models were employed for virtual profiling of the National Center for Advancing Translational Science's (NCATS) in-house library, and 256 compounds for each assay were selected for the experimental validation of nuisance behavior. The BA for these external predictions ranged from 58 to 78% for compounds within the applicability domains of the models. […] The models developed in this study, along with aggregation models previously developed by our group (SCAM Detective) were implemented in "Liability Predictor," an online tool which may be used as part of chemical library design or for triaging HTS hits. Both the models and the curated datasets are publicly available at https://liability.mml.unc.edu/.
PROTOCOL TABLE SEQUENCE No. (e.g., 1, 2, 3, etc.); PARAMETER (e.g., Cells, Incubation, Reagent, etc.); VALUE; DESCRIPTION. 1; Reagent; 2 uL; Nanoluciferase media. 2; Compounds and control; 16 nL; Kalypsis pin tool (Wako USA) equipped with a 1536-well pin head. 3; Incubation; 15 min. 4; Reagent; 2 uL; Luciferase enzyme. 5; Incubation; 5 min. 6; Detection; Luminescence, ViewLux microplate reader. NOTES (numbers refer to Sequence numbers above) 1. Medium was collected from the culture flasks of NLuc-expressing S16 cells (80% confluent) prior to cell plating, filtered through a 0.22um filter, and frozen at -20C prior to use. Media was diluted (1:55) and 2 uL was dispensed into all wells of a 1536-well assay plate (solid-bottom white plate; Greiner Bio One, Monroe, NC). 2. A Wako Pin-tool (Wako Automation, Richmond, VA) was used to transfer 16 nL of compounds (consisting of 7-plates in qHTS format, final concentration range 18.3 nM to 114 uM) or control Cilnidipine (final concentration range 623 nM to 80 uM). 3. 15 min. incubation at room temperature protected from light. 4. 2 uL of NLuc substrate (1:100 in Nano-Glo luciferase buffer; Nano-Glo luminescence assay, Promega, Madison, WI) was dispensed for a final assay volume of 4 uL. 5. Plates were centrifuged (121xg, 15 seconds) and incubated for 5 minutes. 6. Samples were read for luminescence on a ViewLux CCD imager (PerkinElmer). Data were normalized to no-enzyme (0% activity) and no-inhibitor (DMSO; 100%) controls and the resulting percent inhibition data were fitted to a 4-parameter Hill equation using NCATS in-house software.

Row | SMILES | activity change, negative = inhibition
1 | CCOc1ccccc1NC(=O)N1CCCn2nc(C)cc21 | 0%
2 | Cc1cc(NC(=O)Nc2cccc(-c3ccncc3)n2)ccc1Cl | -2.7%
3 | CCc1cccc(C)c1NC(=O)Cn1c(=O)n(-c2ccc(C)cc2)c(=O)c2c1cnn2C | -0.148%
4 | O=C(COc1ccc(Cl)cc1)Nc1ccc2nc(SCC(=O)N3CCCC3)sc2c1 | -0.581%
5 | O=C(Nc1ccc2oc(-c3cccnc3)nc2c1)c1cc2ccccc2o1 | -7.65% [at 78.4 µM]
6 | Cc1cc(C)cc(-n2c(SCC(=O)N3CCCCCC3)nc3c([nH]c4ccccc43)c2=O)c1 | -4.09%
7 | CCN(CC)CCNC(=O)c1nn(C)c2c1CS(=O)(=O)c1ccccc1-2 | 8.41%
8 | COc1ccc(C(=O)Nc2ccc(-c3nc4ncccc4o3)cc2)cc1 | -15.3%
9 | Cc1ccc(-c2nc(=Nc3ccccc3)sn2-c2ccccc2)cc1 | -8.48%
10 | Cc1cccc(-c2noc(-c3ccc(NCc4ccco4)c([N+](=O)[O-])c3)n2)c1 | -14.5%
11 | Cc1ccc(NC(=O)c2ccc(Br)cc2)c(C(=O)c2ccccc2)c1 | -3.05%
12 | C[C@]12C[C@H](O)[C@H]3[C@@H](CCC4=CC(=O)CC[C@@]43C)[C@@H]1CC[C@@H]2C(=O)CO | 0.994%
13 | CCOC(=O)c1c(C)[nH]c(C)c1S(=O)(=O)N1CCC(C(=O)N2CCN(c3ccccc3)CC2)CC1 | -10.8%
14 | COc1ccccc1CNC(=O)c1nn(-c2ccc(C)cc2)c(=O)c2c1c1ccccc1n2C | -1.11%
15 | COc1ccc(OCc2nnc(-c3ccccc3)o2)cc1 | -6.57%
16 | Nc1cccc(-c2ccc(NC(=O)c3cccs3)cn2)c1 | -1.41%
17 | Cc1ccc(C(=O)Nc2nc(-c3ccccc3)ns2)cc1 | -7.23%
18 | O=C(Nc1cc(-c2ccc(F)c(F)c2)no1)c1ccccc1F | -7.28%
19 | Cc1c(Cl)cccc1NC(=O)N1CCOc2ccccc21 | -2.38%
20 | COc1ccc(Cn2c(CCC(=O)Nc3cc(C)cc(C)c3)nc3cccnc32)cc1 | -16.6%

Row | SMILES | activity change, negative = inhibition
21 | COc1ccc(-c2cc(C(=O)Nc3cc(C(F)(F)F)ccc3Cl)no2)cc1 | -1.6%
22 | O=C(OCc1ccccc1)c1ccccc1O | 0.921%
23 | CCN(CCCNC(=O)CSc1cc(=O)n(C)c2ccccc12)c1ccccc1 | -11.1%
24 | Cn1cc(S(=O)(=O)N2CCCC2)cc1C(=O)Nc1ccc(C(F)(F)F)cc1 | -8.69%
25 | C=C(C)[C@]12C[C@@H](C)[C@@]34OC(Cc5ccccc5)(O[C@@H]1[C@@H]3C=C(COC(=O)Cc1cc(OC)c(O)cc1I)C[C@]1(O)C(=O)C(C)=C[C@@H]41)O2 | -8.96%
26 | COc1ccc(NC(=O)Cn2c(=O)n(CCc3ccccc3)c(=O)c3c4c(sc32)CCCC4)cc1 | -3.22%
27 | CCOc1ccc(OCC)c(NS(=O)(=O)c2c(C)[nH]c(=O)[nH]c2=O)c1 | -2.65%
28 | Cc1ccc(S(=O)(=O)c2nnn3c2nc(NCc2ccc(F)cc2)c2sccc23)cc1C | -6.1%
29 | Cc1ccc(CNCc2cn[nH]c2-c2ccc(C)cc2)cc1 | -0.831%
30 | Brc1ccc2nc(SCCOc3ccccc3)[nH]c2c1 | -4.85%
31 | CCOC(=O)C1CCN(C(=O)Cn2c(=O)oc3cc(S(=O)(=O)N4CCC(C)CC4)ccc32)CC1 | -3.85%
32 | O=C(Nc1ccc(-c2nc3ccccc3[nH]2)cc1)c1ccc(Cl)c(Cl)c1 | -3.73%
33 | COc1ccc(NC(=O)CSc2c3c(nc4ccccc24)CCC3)cc1Cl | -4.79%
34 | O=C(Nc1sc2c(c1-c1nc3ccccc3s1)CCNC2)C(F)F | -7.36%
35 | COc1ccc(-n2nc(C(=O)Nc3cccc(C)n3)c3c4ccccc4n(C)c3c2=O)cc1 | 5.29%
36 | Cc1ccc(CSc2ncccc2C(=O)O)cc1 | -19.5%
37 | Cc1cc(O)cc(O)c1C(=O)O | 0.0466%
38 | COc1ccccc1Oc1coc2cc(O)ccc2c1=O | -4.28%
39 | COc1ccc(-c2nc3cccc(C)n3c2Nc2ccc(C)cc2)cc1 | -4.83%
40 | CCCCCCCCCCCCCC(=O)N[C@@H](C)[C@H](O)c1ccccc1 | -1.06%
